Results from PubChem BioAssay (Tox21).
Records with an inconclusive call do not appear. Activity calls are given as the source filed them. Unless noted, the call rests on the fitted dose curve; in most records, active means well fitted curve in the direction sought with a large enough effect in the repeat runs; inconclusive means weak or mixed curves; inactive means no such curve, though single readings can be large; an effect the other way counts as inactive or inconclusive.

Tests used:
[1] = qHTS assay to identify small molecule agonists of the hypoxia (HIF-1) signaling pathway - cell viability counter screen (AID 1224844; calls by dose curve; further: nearly all actives have a fitted effect of over 50% in size)
Procedure, shortened: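 In this counter screen, HRE-bla ME-180 cell viability after 17 hrs of compound exposure at 37C was read by CellTiter-Glo luminescence, multiplexed with the beta-lactamase reporter measurement.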

[2] = qHTS assay to identify small molecule agonists of H2AX (AID 1224845; active means well fitted activation curve with a large enough effect in the signal ratio in the repeat runs, not every such curve was filed as active; the % refers to the signal ratio)
Procedure, shortened: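 Phospho-H2AX Ser139 measured by HTRF (ex 320 nm; em 665 and 620 nm) after 24 hr antibody incubation. Compounds, 15 concentrations, 0.76% DMSO, were applied to CHO-K1 cells for 3hr at 37C before lysis.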

[3] = qHTS assay to identify small molecule agonists of the hypoxia (HIF-1) signaling pathway (AID 1224846; active means well fitted activation curve with a large enough effect in the signal ratio in the repeat runs, not every such curve was filed as active; the % refers to the signal ratio)
Procedure, shortened: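 ME-180 HRE-bla reporter cells; compounds in DMSO, 17 h at 37C; read-out beta-lactamase via CCF4-AM FRET.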

[4] = qHTS assay to identify small molecule agonists of H2AX - cell viability counter screen (AID 1224847; calls by dose curve; further: top concentration of the series differs between compounds; nearly all actives have a fitted effect of over 30% in size)
Procedure, shortened: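 Wild-type CHO-K1 cells (10% FBS medium) were plated overnight at 37C, exposed to compounds at 15 concentrations for 3 hr at 37C (0.76% DMSO final), and viability was read as CellTiter-Glo luminescence after 30 min at room temperature.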

[5] = qHTS assay to identify small molecule antagonists of the estrogen related receptor (ERR) signaling pathway from Tox21 library (AID 1224848); further: nearly all actives have a fitted effect of over 50% in size
Procedure, shortened: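 ERR cell line, 2,000 cells/well. 6 h settle, then compound (DMSO) added; 18 h at 37 C; ONE-Glo luminescence after 30 min RT.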

[6] = qHTS assay to identify small molecule agonists of the estrogen related receptor (ERR) signaling pathway from Tox21 library (AID 1224849; calls by dose curve; further: nearly all actives have a fitted effect of over 15% in size); details: ERR reporter cell line, ONE-Glo luciferase, 18 h; at 92.4 µM (top of the series) unless noted
Procedure, shortened: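 Luciferase activity in ERR pathway reporter cells served as the agonist readout; exposure lasted 18 h at 37 C, with ONE-Glo detection after 30 min at room temperature.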

[7] = qHTS RealTime-Glo MT Cell Viability Assay in HepG2 cells - 24 hour (AID 1224867); further: nearly all actives have a fitted effect of over 50% in size
Procedure, shortened: (§1)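 Cell number in HepG2 cultures estimated from NanoLuc luminescence generated by metabolic reduction of a prosubstrate by living cells. The homogeneous, nonlytic format allowed repeated reads at 0, 8, 16, 24, 32 and 40 h of compound exposure.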

[8] = A CellTox Green Cytotoxicity Assay to monitor cytotoxicity in HEK293 cells - 0 hour (AID 1224869); further: nearly all actives have a fitted effect of over 50% in size
Procedure, shortened: (§2)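 Real-time, in one plate: 600 HEK293 cells/well with dead-cell DNA dye, pinned compound after 5 h, 37 C incubation over 40 h; viable cells give no appreciable fluorescence.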

[9] = A CellTox Green Cytotoxicity Assay to monitor cytotoxicity in HEK293 cells - 40 hour (AID 1224871); further: nearly all actives have a fitted effect of over 45% in size
Procedure, shortened: as §2

[10] = qHTS RealTime-Glo MT Cell Viability Assay in HEK293 cells - 16 hour (AID 1224872)
Procedure, shortened: (§3)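 Homogeneous bioluminescent viability format in HEK293 cells (600 cells/well). Following 5 h at 37 C/5% CO2, 23 nL compound was pintooled; the signal was measured repeatedly during 40 h incubation.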

[11] = qHTS RealTime-Glo MT Cell Viability Assay in HepG2 cells - 8 hour (AID 1224873); further: nearly all actives have a fitted effect of over 55% in size
Procedure, shortened: (§4)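 Real-time viability: cells seeded at 600 per well together with NanoLuc and cell-permeant prosubstrate, compounds added after 5 h incubation. Luminescence tracked at 0, 8, 16, 24, 32 and 40 h of exposure.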

[12] = A CellTox Green Cytotoxicity Assay to monitor cytotoxicity in HEK293 cells - 24 hour (AID 1224875); further: nearly all actives have a fitted effect of over 45% in size
Procedure, shortened: as §2

[13] = qHTS RealTime-Glo MT Cell Viability Assay in HepG2 cells - 32 hour (AID 1224877); further: nearly all actives have a fitted effect of over 55% in size
Procedure, shortened: as §1

[14] = qHTS RealTime-Glo MT Cell Viability Assay in HEK293 cells - 32 hour (AID 1224868)
Procedure, shortened: as §3

[15] = qHTS RealTime-Glo MT Cell Viability Assay in HepG2 cells - 40 hour (AID 1224870); further: nearly all actives have a fitted effect of over 50% in size
Procedure, shortened: as §4

[16] = qHTS RealTime-Glo MT Cell Viability Assay in HEK293 cells - 40 hour (AID 1224874); details: RealTime-Glo luminescence; max response: stronger effect = lower value; further: nearly all actives have a fitted effect of over 50% in size
Procedure, shortened: (§5)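 Kinetic, non-lysing viability readout. Seed HEK293 (600/well) with reagent, incubate 5 h at 37 C/5% CO2, pin 23 nL compound in DMSO, incubate at 37 C, read luminescence at 0, 8, 16, 24, 32, 40 h.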

[17] = A CellTox Green Cytotoxicity Assay to monitor cytotoxicity in HepG2 cells - 16 hour (AID 1224876); further: nearly all actives have a fitted effect of over 45% in size
Procedure, shortened: (§6)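 Cytotoxicity was tracked as dead-cell DNA fluorescence in HepG2 cells treated with test compounds at 37 C; each time-point value comes from one kinetic series spanning 0, 8, 16, 24, 32 and 40 h.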

[18] = A CellTox Green Cytotoxicity Assay to monitor cytotoxicity in HepG2 cells - 24 hour (AID 1224878); further: nearly all actives have a fitted effect of over 45% in size
Procedure, shortened: as §6

[19] = A CellTox Green Cytotoxicity Assay to monitor cytotoxicity in HepG2 cells - 40 hour (AID 1224879); further: nearly all actives have a fitted effect of over 40% in size
Procedure, shortened: as §6

[20] = qHTS RealTime-Glo MT Cell Viability Assay in HEK293 cells - 0 hour (AID 1224880)
Procedure, shortened: as §5
On the % scale 0 is the no-effect control and ±100 the full control effect.

CN(C)CCCOc1nn(Cc2ccccc2)c2ccccc12
inactive: Potency [1] | Potency [2] | outcome [3] | Potency [4] | Potency [5] | activity change, positive = activation [6] -2.65% [at 42.5 µM] | Potency [7] | Potency [8] | Potency [9] | Potency [10] | Potency [11] | Potency [12] | Potency [13]

Cc1cc(CC(=O)O)c(C)n1-c1ccc(Cl)cc1
inactive: Potency [1] | Potency [2] | outcome [3] | Potency [4] | Potency [5] | activity change, positive = activation [6] -14.3% [at 42.5 µM] | Potency [7] | Potency [14] | Potency [8] | Potency [15] | Potency [9] | Potency [10] | Potency [11] | max response [16] -0.616% | Potency [12] | Potency [17] | Potency [13] | Potency [18] | Potency [19] | Potency [20]

Cc1occc1S
inactive: Potency [1] | Potency [2] | outcome [3] | Potency [4] | activity change, positive = activation [6] 9.5% | Potency [7] | Potency [14] | Potency [8] | Potency [15] | Potency [9] | Potency [10] | Potency [11] | max response [16] 3.01% | Potency [12] | Potency [17] | Potency [13] | Potency [18] | Potency [19]

O=C(O)COC(=O)Cc1ccccc1Nc1c(Cl)cccc1Cl
inactive: Potency [1] | Potency [2] | outcome [3] | Potency [4] | Potency [5] | activity change, positive = activation [6] 1.12% [at 42.5 µM] | Potency [7] | Potency [14] | Potency [8] | Potency [15] | Potency [9] | Potency [10] | max response [16] 5.48% | Potency [12] | Potency [13] | Potency [18] | Potency [19] | Potency [20]

N#Cc1cc2ccccc2c2ccccc12
inactive: Potency [1] | Potency [2] | outcome [3] | Potency [4] | Potency [7] | Potency [14] | Potency [8] | Potency [15] | Potency [9] | Potency [10] | Potency [11] | max response [16] -18.9% | Potency [12] | Potency [17] | Potency [13] | Potency [18] | Potency [19]

CCCCOC(=O)c1ccccc1C(=O)OCC(CC)CCCC (stereo not given)
inactive: Potency [1] | Potency [2] | outcome [3] | Potency [4] | Potency [7] | Potency [14] | Potency [8] | Potency [15] | Potency [9] | Potency [10] | Potency [11] | max response [16] -10% | Potency [12] | Potency [17] | Potency [13] | Potency [18] | Potency [19] | Potency [20]

O=C(O)[C@@H]1[C@H]2C[C@H]3c4[nH]c5ccccc5c4CCN3C[C@@H]2CC[C@@H]1O
inactive: Potency [1] | Potency [2] | outcome [3] | Potency [4] | activity change, positive = activation [6] 1.64% [at 42.5 µM] | Potency [7] | Potency [14] | Potency [8] | Potency [15] | Potency [9] | Potency [10] | Potency [11] | max response [16] 1.89% | Potency [12] | Potency [13] | Potency [20]
